# Reference: the supplement of paper PMC10646978
# ± gives the standard deviation.
# What was measured:
# Conditions in all cases: modulator concentration 10 µM
# [1] = system: RAW-Dual (murine macrophage reporter line); assay: NF-kB reporter (SEAP) activity fold change vs agonist alone; higher = enhanced NF-kB activity
# Outline: (§1)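 In 384-well plates holding 50 000 RAW-Dual murine macrophage reporter cells per well, compound at 10 μM final was pre-incubated for 1 hour at 37 °C, after which a PRR agonist was added overnight. Supernatant SEAP read with QUANTI-Blue at 620 nm absorbance reported NF-κB, and Lucia luciferase read with QUANTI-Luc luminescence reported IRF. Fold change values come from dividing each reporter signal by the mean of agonist-only control wells on the same plate, averaged over replicate plates with propagated errors.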
# [2] = system: RAW-Dual (murine macrophage reporter line); assay: IRF reporter (Lucia luciferase) activity fold change vs agonist alone; higher = enhanced IRF activity
# Outline: as §1
# [3] = system: RAW-Dual (murine macrophage reporter line); assay: viability score (confluency relative to resting cells, overnight) (fraction); higher = more viable, active = viable (0.7 or more)
# Outline: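 RAW-Dual macrophages in 384-well plates were incubated overnight with compound, final concentration 10 μM. Confluency images from IncuCyte were processed in IncuCyte software into two masks covering all imaged wells. The viability score is each well's confluency relative to resting cells, and a compound met the cutoff when both masks exceeded 70% of resting cells.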
# [4] = agonist: CpG ODN 1826 0.5 ug/mL
SMILES,"NF-kB reporter [1, 4]",NF-kB reporter ([1]; agonist: LPS 0.1 ug/mL),NF-kB reporter ([1]; agonist: MPLA […]),IRF reporter ([2]; agonist: 3'3'-cGAMP 10 ug/mL),IRF reporter ([2]; agonist: LPS 0.1 ug/mL),IRF reporter ([2]; agonist: MPLA […]),viability score [3]
Cc1c(NN=C2C(=O)NC(=O)NC2=O)c(=O)n(-c2ccccc2)n1C,1.02 ± 0.1,1.03 ± 0.086,0.958 ± 0.042,0.951 ± 0.13,1.08 ± 0.096,0.932 ± 0.14,0.999 (active)
COc1cc2c(c(OC)c1OC)-c1ccc(OC)c(=O)cc1[C@@H](NC(C)=O)CC2,2.45 ± 0.12,1.8 ± 0.14,2.47 ± 0.11,0.0843 ± 0.011,1.5 ± 0.13,1.91 ± 0.42,0.687 (inactive)
CC(=O)OC1CCC2(C)C(CCC3C4CCC(=O)C4(C)CCC32)C1 (stereo unspecified),1.22 ± 0.29,1.06 ± 0.054,1.02 ± 0.089,0.939 ± 0.032,1.21 ± 0.19,1.11 ± 0.18,1.01 (active)
O=[N+]([O-])Nc1ccc(Br)cn1,0.998 ± 0.09,0.98 ± 0.096,0.983 ± 0.048,0.961 ± 0.15,1.09 ± 0.064,1.17 ± 0.095,0.997 (active)
COc1ccc(OC)c(C=C2C(=O)NC(=O)NC2=O)c1,1.15 ± 0.12,0.845 ± 0.061,1.12 ± 0.061,0.99 ± 0.17,0.995 ± 0.05,1.01 ± 0.16,0.995 (active)
c1ccc2c(c1)Nc1ccccc1S2,1.02 ± 0.25,0.934 ± 0.048,0.881 ± 0.11,0.778 ± 0.026,1.31 ± 0.25,1.32 ± 0.13,0.939 (active)
CN1Cc2c(ccc3c2OCO3)C2C(O)Cc3cc4c(cc3C21)OCO4 (stereo unspecified),1.75 ± 0.13,1.49 ± 0.12,1.79 ± 0.19,0.269 ± 0.012,1.64 ± 0.22,2 ± 0.38,0.883 (active)
CCC1(C)CC(=O)NC(=O)C1,0.907 ± 0.15,0.842 ± 0.14,0.941 ± 0.054,0.899 ± 0.073,1.02 ± 0.11,1.11 ± 0.16,0.985 (active)
COc1ccc(CNCCc2c[nH]c3ccccc23)cc1OC,0.397 ± 0.056,0.947 ± 0.12,0.808 ± 0.077,0.763 ± 0.03,1.33 ± 0.26,1.34 ± 0.24,1.01 (active)
O=C(O)CC[N+](=O)[O-],0.87 ± 0.22,0.979 ± 0.066,0.974 ± 0.063,0.912 ± 0.086,0.96 ± 0.23,0.933 ± 0.12,1 (active)
CN1C2CCC1CC(OC(=O)[C@H](CO)c1ccccc1)C2 (stereo partly specified),1.05 ± 0.096,0.961 ± 0.051,0.984 ± 0.031,0.955 ± 0.069,0.968 ± 0.088,0.858 ± 0.14,0.997 (active)
ClC(Cl)=C(c1ccc(Cl)cc1)c1ccc(Cl)cc1,1.14 ± 0.36,1.03 ± 0.068,1.07 ± 0.11,0.961 ± 0.055,1.12 ± 0.12,1.25 ± 0.12,0.714 (active)
CCOc1cc(C=C2C(=O)NC(=O)NC2=O)ccc1OCc1c(Cl)cccc1Cl,1.06 ± 0.091,1.01 ± 0.07,0.938 ± 0.11,1.07 ± 0.038,1.35 ± 0.11,1.2 ± 0.14,1.01 (active)
CCC1CN2CCC1CC2C(O)c1ccnc2ccc(OC)cc12 (stereo unspecified),1.05 ± 0.25,1.16 ± 0.066,1.1 ± 0.08,0.565 ± 0.021,1.21 ± 0.17,1.33 ± 0.26,0.983 (active)
CCOC(=O)c1ccccc1-c1ccc(C=C2C(=O)NC(=O)N(c3ccccc3C)C2=O)o1,0.727 ± 0.082,0.444 ± 0.025,0.358 ± 0.051,0.655 ± 0.023,0.631 ± 0.096,0.321 ± 0.088,0.0805 (inactive)
CC(=O)C1CCC2C3CCC4CC(O)CCC4(C)C3CCC12C (stereo unspecified),1.17 ± 0.28,1.16 ± 0.097,1.02 ± 0.079,0.858 ± 0.034,1.2 ± 0.19,1.38 ± 0.13,0.985 (active)
NC(=O)Cn1c(Cc2ccccc2Cl)nc2ccccc21,0.97 ± 0.061,0.84 ± 0.074,0.912 ± 0.031,0.996 ± 0.06,1.06 ± 0.093,0.99 ± 0.13,0.997 (active)

SMILES,"NF-kB reporter [1, 4]",NF-kB reporter ([1]; agonist: LPS 0.1 ug/mL),NF-kB reporter ([1]; agonist: MPLA […]),IRF reporter ([2]; agonist: 3'3'-cGAMP 10 ug/mL),IRF reporter ([2]; agonist: LPS 0.1 ug/mL),IRF reporter ([2]; agonist: MPLA […]),viability score [3]
O=C1NC(=S)NC(=O)C1=Cc1ccc(OCc2ccc(F)cc2)c(Cl)c1,0.918 ± 0.092,0.943 ± 0.064,0.802 ± 0.05,0.765 ± 0.02,1.13 ± 0.095,0.824 ± 0.14,1.01 (active)
CCC1(C)CC(CCNCc2ccccc2)(c2ccc(C)cc2)CCO1 (stereo unspecified),0.701 ± 0.29,1.15 ± 0.099,1.19 ± 0.18,0.57 ± 0.018,1.38 ± 0.14,1.76 ± 0.31,0.547 (inactive)
NC(=O)CN1CC(O)CC1=O (stereo unspecified),1.04 ± 0.079,1.04 ± 0.051,1 ± 0.03,0.961 ± 0.081,1.02 ± 0.082,0.954 ± 0.097,0.996 (active)
CCC1(c2ccc(N)cc2)CCC(=O)NC1=O (stereo unspecified),1.22 ± 0.091,1.04 ± 0.052,1.06 ± 0.089,1.12 ± 0.26,0.913 ± 0.077,0.939 ± 0.083,0.996 (active)
COc1cc(OC)c(OC)cc1C=O,1.08 ± 0.3,1.04 ± 0.082,1.02 ± 0.067,0.794 ± 0.027,1.02 ± 0.11,0.99 ± 0.22,0.992 (active)
O=C1NC(=O)N(c2ccccc2F)C(=O)C1=Cc1cc(Cl)ccc1OCc1ccc([N+](=O)[O-])cc1,0.892 ± 0.071,1.05 ± 0.078,0.744 ± 0.045,0.741 ± 0.018,0.972 ± 0.087,0.855 ± 0.16,1.01 (active)
CC(NC(C)(C)C)C(=O)c1cccc(Cl)c1.Cl (stereo unspecified),0.906 ± 0.1,1.09 ± 0.11,0.99 ± 0.048,0.986 ± 0.065,0.955 ± 0.1,0.904 ± 0.14,0.998 (active)
COc1ccc(CCNCc2ccc(OC)c(OC)c2OC)cc1OC,1.01 ± 0.11,0.876 ± 0.14,0.942 ± 0.052,0.927 ± 0.16,1.01 ± 0.044,0.997 ± 0.11,0.998 (active)
COc1cc2c(cc1OC)C1CC(=O)C(CC(C)C)CN1CC2 (stereo unspecified),1.09 ± 0.093,1.04 ± 0.076,0.986 ± 0.045,0.983 ± 0.065,0.933 ± 0.047,0.904 ± 0.073,0.992 (active)
CC12CCC3C(CCC4CC(Cl)CCC43C)C1CCC2=O (stereo unspecified),0.925 ± 0.074,0.921 ± 0.077,0.906 ± 0.094,0.961 ± 0.11,0.953 ± 0.11,0.955 ± 0.16,1.05 (active)
O=C1NC(=O)C(=CNc2cccc(O)c2)C(=O)N1,0.859 ± 0.075,0.914 ± 0.053,1.09 ± 0.13,0.977 ± 0.062,1.43 ± 0.1,1.6 ± 0.17,1.01 (active)
COCCN1C(=O)CN(C2CCN(CC(=O)N3CC(C)OC(C)C3)CC2)C1=O (stereo unspecified),0.903 ± 0.056,0.889 ± 0.11,0.997 ± 0.073,0.95 ± 0.13,0.979 ± 0.13,1.03 ± 0.29,0.977 (active)
COc1ccc(C(CN(C)C)C2(O)CCCCC2)cc1.Cl (stereo unspecified),1.07 ± 0.08,1.06 ± 0.1,0.971 ± 0.056,1.07 ± 0.22,0.867 ± 0.052,0.928 ± 0.081,1 (active)
COc1ccc2c3c([nH]c2c1)C(C)=NCC3,0.359 ± 0.089,0.917 ± 0.046,0.852 ± 0.054,0.778 ± 0.038,0.771 ± 0.17,0.793 ± 0.15,1 (active)
CCCCCC(=O)NC(Oc1ccc([N+](=O)[O-])cc1)C(Cl)(Cl)Cl (stereo unspecified),0.988 ± 0.091,1.08 ± 0.07,1 ± 0.035,0.896 ± 0.22,1.06 ± 0.085,1.03 ± 0.069,1 (active)
Cc1noc(C)c1CC(=O)N1CCCSCC1CN1CCCC1 (stereo unspecified),0.943 ± 0.093,1.03 ± 0.083,0.906 ± 0.04,1.1 ± 0.065,1.09 ± 0.11,0.972 ± 0.14,1 (active)
